tim10-1 inh – inhibits growth of tim10-1 mutant yeast; S. cerevisiae tim10-1 ts strain growth, BacTiter-Glo, 24 h; inhibition, % at 20 µM; 2.2% of 330,000 active;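 active means inhibition of at least 40%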;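 further: mutant grown at 25 °C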
tim23-1 inh – growth inhibitors of tim23-1 mutant yeast; S. cerevisiae tim23-1 growth, BacTiter-Glo luminescence, 24 h; AID 463212; inhibition, % at 20 µM; 1.3% of 330,000 active;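 active means growth inhibition of the mutant yeast at or above 50%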;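 further: temperature-sensitive mutant grown at 25 °C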
V-ATPase pH – alters yeast V-ATPase proton transport | response, % at 10 µM | S. cerevisiae, pHLuorin cytosolic pH fluorescence | 0.37% of 350,000 active; in the data active means response mostly above about 7.3%, no sharp cut-off; inactive means mostly below about 5.4%; further: actives read high
PfHsp90 set2 – reduces growth (ATP signal) of yeast expressing P. falciparum Hsp90 | S. cerevisiae expressing PfHsp90, BacTiter-Glo ATP, 48 h; yeast lacking PDR1 and PDR3 efflux regulators | inhibition, % at 9.4 µM | 0.32% of 310,000 active | AID 504621;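 active means every replicate shows inhibition above about 80%, whatever the replicate mean, limit read from the data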
TIM10 inh – growth inhibitors of TIM10 yeast strain; S. cerevisiae TIM10 strain growth, BacTiter-Glo luminescence, 24 h; inhibition, % at 10 µM; 1.4% of 330,000 active; AID 463195;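 active means inhibition of 40% or more at the single tested concentration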;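 further: wild-type TIM10 isogenic control strain grown at permissive 25 °C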
tim23-1 conf – confirmation of tim23-1 mutant yeast growth inhibitors; 83% of 4,400 active; AID 463218; shares compounds with tim23-1 inh; S. cerevisiae tim23-1 growth, BacTiter-Glo luminescence, 24 h; inhibition, % at 20 µM;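 active means inhibition above about 39% in either of two replicate wells at 20 µM, limit read from the data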;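 further: temperature-sensitive tim23-1 mutant grown at 25 °C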
Large screens that a line does not name were inactive (follow-up assays come after a bar, where shown). Compounds with a hit are over-represented: about 3.7% of the library has one in this group of screens.

CCN1C(=O)/C(=C/c2cccs2)SC1=Nc1ccc(OC)cc1	none
CCCCNc1nc2ccccc2nc1NS(=O)(=O)c1ccc(F)cc1	none
O=C(c1cnn(C(=O)COc2ccccc2F)c1)c1cc(F)ccc1O	none
Oc1cc2c(cc1CN1CCN(c3ncccn3)CC1)OCO2	none
CC(=O)NC(=S)Nc1cccc([N+](=O)[O-])c1	none
CCn1c(SCC(=O)Nc2nc3ccc(C)cc3s2)nc2c(c1=O)SC(C)C2 (stereo not given)	tim23-1 inh 52 | tim23-1 conf 47
CNc1nc(N)c(C(=O)C23CC4CC(CC(C4)C2)C3)s1	tim23-1 inh 51 | tim23-1 conf 50
CCOP(=O)(OCC)C(Nc1ccccc1)c1cc(OC)ccc1OC (stereo not given)	tim23-1 inh 52 | tim23-1 conf inactive
O=C(NCC(=O)N1CCN(Cc2c(F)cccc2Cl)CC1)c1cccs1	none (no result: tim10-1 inh, tim23-1 inh, PfHsp90 set2, TIM10 inh)
COC(=O)CC1COc2ccccc2N1S(=O)(=O)c1ccc(Br)cc1 (stereo not given)	tim23-1 inh 53 | tim23-1 conf inactive
Cc1ccc2[nH]c3c(c2c1)CN(C(=O)CN1CCN(c2cccc(C)c2C)CC1)CC3	tim23-1 inh 60 | tim23-1 conf inactive
O=C(Nc1ccccc1)OCC(CN1CCCCC1)OC(=O)Nc1ccccc1 (stereo not given)	none
O=C(CSc1ccc(F)cc1)NCC1(N2CCOCC2)CCCCC1	none
Cc1ccc(-c2cc3c(nn2)-c2ccccc2C3=O)cc1	none
Cc1ccc2c(c1)COc1c3ccc(C(=O)NC(C)C)cc3nn1-2	tim23-1 inh 51 | tim23-1 conf 48
O=c1c(Cc2ccc(F)cc2)c(O)ccn1CCCN1CCOCC1	none
Cn1c(=O)c2c(SCc3cccnc3)nc(C3CC3)nc2n(C)c1=O	tim23-1 inh 50 | tim23-1 conf 42
O=C(Nc1cn(-c2ccccc2)nc1-c1cccs1)c1ccco1	tim23-1 inh 58 | tim23-1 conf 47
CC(C)c1nc2c(c(=O)c3ccccc3n2C)c(=O)n1CCc1ccccc1	tim23-1 inh 59 (no result: PfHsp90 set2) | tim23-1 conf inactive
Oc1c(Br)cc(Br)c(/C=N/n2c(-c3ccccc3)n[nH]c2=S)c1Br	tim23-1 inh 56, PfHsp90 set2 119 | tim23-1 conf 51
CC(C)CC1C(=O)N(Cc2cn(Cc3ccco3)nn2)CCS(=O)(=O)N1Cc1ccc(-c2cccc(N(C)C)c2)cc1 (stereo not given)	none (no result: tim10-1 inh, tim23-1 inh, PfHsp90 set2, TIM10 inh)
CCC(=O)Nc1cccc(C2=NN(c3ccccc3)C(c3ccc(OC)cc3)C2)c1 (stereo not given)	tim23-1 inh 51 | tim23-1 conf inactive
Cn1nnnc1Sc1ncnc2scc(-c3ccc(Br)cc3)c12	tim23-1 inh 68 (no result: PfHsp90 set2) | tim23-1 conf 59
COc1ccc(Nc2cc(C)c3ccc(O)cc3n2)cc1	tim23-1 inh 51 | tim23-1 conf inactive
O=C1c2cccc3c(Cl)ccc(c23)C(=O)N1O	tim23-1 inh 61 | tim23-1 conf 69
O=C(O)CC(c1ccccc1)c1ccc2c(c1)OCO2 (stereo not given)	none (no result: tim10-1 inh, tim23-1 inh, PfHsp90 set2, TIM10 inh)
CCc1nc(SCc2ccccn2)c2c(=O)n(C)c(=O)n(C)c2n1	tim23-1 inh 55 | tim23-1 conf 50
CCOC(=O)C1CCCN(C(=O)CSc2nnnn2C)C1 (stereo not given)	none (no result: PfHsp90 set2)
Cc1ccc(S(=O)(=O)/N=C(/Nc2c(C)cccc2C)c2ccccc2)cc1	none
Cc1ccc2[nH]c(-c3cccc(F)c3)cc(=O)c2c1	none
CCCn1c(-c2cccs2)nc2nc3ccccc3nc21	tim23-1 inh 54 | tim23-1 conf 40
COc1ccccc1C(=O)NCCN1CCCC1	none (no result: tim10-1 inh, tim23-1 inh, PfHsp90 set2, TIM10 inh)
O=c1cc(C(O)C[N+](=O)[O-])occ1OCc1ccccc1 (stereo not given)	none (no result: PfHsp90 set2)
CN(C)c1cccc(C(=O)n2cc(C(=O)c3cc(F)ccc3O)cn2)c1	tim23-1 inh 57 | tim23-1 conf 68
O=C(CSc1cccc[n+]1[O-])c1cc(Cl)ccc1Cl	tim23-1 inh 59 | tim23-1 conf 77
Cc1noc(C)c1COc1ccccc1C(=O)NCCc1ccc(F)cc1	none (no result: tim10-1 inh, tim23-1 inh, TIM10 inh)
Cc1nc(N)sc1-c1csc(Nc2cccc(O)c2)n1	none
CSc1cccc(CN2CCC(n3nccc3NC(=O)C3CC3)CC2)c1	tim23-1 inh 50 | tim23-1 conf inactive
COc1cccc(C(=O)CC(=O)C(=O)Nc2cc(OC)c(OC)c(OC)c2)c1	none (no result: V-ATPase pH, PfHsp90 set2)
COc1ccc(C/C(N)=N/OC(=O)C(c2ccccc2)c2ccccc2)cc1OC	none
Cc1ccccc1OCC(=O)Nc1cccc(S(=O)(=O)NC2=NCCC2)c1	none
